According to ChEMBL document CHEMBL4888484, “Replenishing the malaria drug discovery pipeline: Screening and hit evaluation of the MMV Hit Generation Library 1 (HGL1) against asexual blood stage Plasmodium falciparum ,using a nano luciferase reporter read-out” (2022):
In all, about 4,800 compounds went through this assay and about 420 (8.8%) showed an effect of 50% or more. The list comes from a sample in which strong results are over-represented; it also holds similar structures and randomly drawn compounds.

Each compound was assayed on Plasmodium falciparum (assay: Confirmatory screen in NF54 nanoGlo assay, in single point, at 2uM, 72h). Settings: timepoint 72 hour.
Type: functional, Erythrocyte

Structure (SMILES) | % Inhibition
CC(C)CC[C@@H](CCNCCN(C)C)c1ccc(Cl)cc1 | 96%
COc1ccc(-[n+]2c(-c3ccccc3)cn3c2CCC3)cc1 | 77%
O=C(Nc1ccccc1-c1nnc[nH]1)c1ccc(F)c(Cl)c1 | -3%
COc1ccc(-c2cc(C(F)(F)F)nc(-n3nc(-c4cccc(OC)c4)c(Cl)c3-c3cccc(OC)c3)n2)cc1 | 84%
COc1cc(OC)c(OC)cc1CNC(C)C | -2%
COc1nc2ncnc(OC)c2nc1C#N | 3%
c1csc(-c2noc(Cc3c[nH]c4ccccc34)n2)c1 | 21%
COc1cc(OC)cc(C2(O)CCN(C(=O)CCc3ccccc3F)CC2)c1 | -10%
O=S(=O)(c1cccc(Cl)c1)N1CCc2nc(N3CCCCC3)nc(Oc3ccccc3)c2C1 | 73%
CNCCc1c(-c2ccccc2)[nH]n(-c2ccccc2)c1=O | 63%
COC(=O)c1ccccc1NC(=O)NCCn1nnc2cc(S(=O)(=O)N(C)C)ccc21 | 55%
COCc1cc(C)n(CC#N)c(=O)c1C#N | 11%
COc1cccc(C(=O)N2CCC(c3nc(-c4ccc5c(c4)OCO5)no3)CC2)c1OC | -3%
CCc1nnc2ccc(S(=O)(=O)Nc3ccc(Cl)cc3)cn12 | 8%
O=C(Cc1ncc(C(F)(F)F)cc1Cl)c1ccc(Cl)cc1Cl | -6%
O=C(Nc1cccc(Oc2c(F)c(F)c(-c3c(F)c(F)c(Oc4cccc(NC(=O)c5ccccc5)c4)c(F)c3F)c(F)c2F)c1)c1ccccc1 | 5%
O=C(Nc1[nH]c(=O)ncc1F)c1cccc2ccccc12 | 84%
CC(=O)N(Cc1ccccc1OCc1c(Cl)cccc1Cl)c1ccc2oc(-c3ccccc3)nc2c1 | -13%
Cc1nc2ccnn2cc1C(=O)Nc1ccc(CCC(C)C)cn1 | -5%
c1ccc(C2=NN(c3ccc(-c4cc(-c5ccccc5)[n+](-c5ccccc5)c(-c5ccccc5)c4)cc3)[C@H](c3ccccc3)C2)cc1 | 94%
C[C@@H]1NC(=O)N(C2CCCN(Cc3cccc(C(F)(F)F)c3)C2=O)C1=O (stereo not given in full) | -11%
Cc1ccc(C2=NC3(CCCC3)NC2=O)cc1 | 3%
Cc1nnc(-c2ccc3ccn(CC(=O)Nc4ccc(F)c(Cl)c4)c3c2)o1 | 78%
COc1ccc(CCc2nc(NC(=O)c3[nH]nc4c3CCC4)n[nH]2)cc1 | -1%
CCn1nccc1C(=O)N1CC[C@H](CC(=O)NCc2ccncc2)C1 | -6%
COc1ccc(CNC(=O)N2C[C@H](C)OC3(CCCCC3)C2)cc1OC(F)F | -8%
CC[C@@]1(C)CCCN(C(=O)Cc2c(C)noc2Cl)C1 | 84%

Structure (SMILES) | % Inhibition
O=C(C1CCCC2CCCCC21)N1CCN(c2ncccn2)CC1 (stereo not given) | -8%
CC(C)c1ccc(-c2nc(CN3CCCCC3)cc(CN3CCCCC3)c2O)cc1 | 96%
COc1c[nH]c(C(=O)NC2CCN(Cc3ccccc3)CC2)cc1=O | 5%
COc1cccc(C2=NS(=O)(=O)N(C)C(C(=O)N3CCC(C(N)=O)CC3)=C2)c1 | 20%
Cc1ccc(C(F)(F)C(=O)NCCC(=O)NS(C)(=O)=O)cc1 | 49%
COc1cc(OC)cc(C(=O)Nc2cnc(N3CCCCC3)c(C)c2)c1 | 0%
COc1cc(C)c2[nH]c3c(c(=O)c2c1)CN(CC(=O)Nc1ccc(F)c(C)c1)CC3 | 14%
Cc1cc2ncn([C@@H](C)c3nc(-c4cnccn4)cs3)c2cc1C | 0%
O[C@@H](CNCc1ccsc1C(F)(F)F)c1cc(Cl)c2c(c1)OCCO2 | 32%
CCN1C(=O)c2ccccc2N2C(=O)CC[C@@]12C(=O)Nc1cccc(OC)c1 | 92%
CC1=C(C(=O)Nc2cccc(Cl)c2)[C@H](c2csnn2)NC(=O)N1 | -20%
COc1ccc2oc(-c3ccc(CNC(=O)c4ccccc4)cc3)nc2c1 | -5%
CC(C)OC(=O)N1C(=O)c2ccccc2NC1(C(F)(F)F)C(F)(F)F | -22%
Cc1ccc(NC(=O)NC(=O)Cn2ccc(=O)c3sccc32)cc1C | 0%
O=C(Cn1c(=O)n(-c2cc(F)cc(F)c2)c(=O)c2sccc21)NCc1ccc2c(c1)OCO2 | -9%
Cc1cccnc1NC(=O)OC(C)(C)C | 0%
O=C(NCc1cc(F)cc(F)c1)c1csc(C(=O)NC2CC2)n1 | -6%
Cc1cc(NCCc2nccn2C)ncn1 | -15%
O=C(c1c(F)cccc1F)N1C[C@@H]2CCCN2c2ccc(C(F)(F)F)cc21 | -13%
Cc1nc2cc(NC(=O)[C@@]3(C)CCCN(C(=O)c4ccccc4)C3)ccc2o1 | 57%
CCOc1ncccc1CNC(=O)CNC(C)=O | 3%
CCc1ccc(CN2C(=O)c3c(C(=O)OC)ncn3C[C@@]2(C)C(=O)NC2CCCCCC2)cc1 | 1%
COc1cccc(C(=O)N2CCC3(CC2)C[C@@H](OCc2ccccc2)CCO3)c1 | -3%
O=C(N[C@H](c1ccccc1)C1CC1)N1CCN(S(=O)(=O)c2cccc(F)c2)CC1 | 4%
CC(C)CCn1nnnc1[C@]1(N(C)C)CCCN(C(=O)c2cccn2C)C1 | 88%
Cc1cc(C(=O)N(CCN(C)C)c2ccccc2)c(C)s1 | -1%
Nc1ccc2c(c1)Oc1cc(N)ccc1OCCOCCOCCO2 | -10%

Structure (SMILES) | % Inhibition
N#Cc1cccc(-c2n[nH]c3c2CN(c2ccc(-c4ccccc4)nn2)CC3)c1 | 85%
Cn1ncc2c(NCCO)nc(N3CCCCCC3)nc21 | 5%
CN(C)Cc1ccc(NC(=O)c2cc(F)cc3c(=O)c4cc(F)ccc4[nH]c23)cc1 | 79%
C[C@H]1CNCCN1C(=O)c1coc2ccccc12 | -4%
CCS(=O)(=O)Nc1ccc(S(=O)(=O)NC[C@@H](c2ccccc2OC)N2CCCCC2)c(C)c1 | -1%
Cc1nc2cc(NC(=O)c3cccs3)ccc2o1 | -8%
Cc1cc(-c2ccco2)cc(Cl)c1N | -1%
C[C@H]1CCc2c(cnc3c(C(=O)NC4CC4)cnn23)C1 | -8%
CCn1cc(Br)c(=O)c(NC(=O)[C@H]2CCCOC2)c1 | -7%
N#Cc1ccc(N2CCN3C(=O)NCC3C2)nc1N1CCN2C(=O)NCC2C1 (stereo not given) | -12%
COc1ccc(CCc2nnc3n2CCOC3)cc1 | -4%
C[C@H]1CCCN(S(=O)(=O)NCC(=O)Nc2ccccn2)C1 | -15%
COc1cccc(CNC(=O)Cn2c(=O)n(Cc3cccc(OC)c3)c(=O)c3sccc32)c1 | 2%
O=C(Nc1cccnc1)c1ccc(-c2ccc(Cl)c(Cl)c2)o1 | 91%
FC(F)(F)c1cnc(N2CCOC3(CCOCC3)CC2)s1 | -2%
CN(c1ccc(Cl)cn1)S(=O)(=O)c1ccc2ncccc2c1 | -22%
Cc1c(NC(=O)c2n[nH]cc2Cl)c(=O)n(-c2ccccc2)n1C | -13%
Cc1ccc(CN2C(=O)[C@@H]3CCCN3c3ccc(C(F)(F)F)cc32)cc1 | -17%
Cc1cccc(C(=O)ON2C(=O)CCC2=O)c1 | -11%
CC(C)c1ccc2ncnc(N[C@H]3CCc4[nH]cnc4C3)c2c1 | 97%
CC(C)CC(=O)Nc1ccc2c(c1)C(N1CCC(C)CC1)=Nc1ccccc1O2 | 0%
CC1(C)NC(=O)CC[C@@H]1NC1CC(c2cccc(F)c2)C1 (stereo not given in full) | 5%
CC(C)c1ccc(Oc2cnn(-c3cccc(Cl)c3)c(=O)c2Nc2cccc(C(=O)NC3CC3)c2)cc1 | 48%
O=C(Nc1ccc(OC2CCC2)c(F)c1)N1CC[C@H](O)C1 | -2%
COc1cccc(Oc2nc(N3CCN(C)CC3)nc3c2CN(C(=O)Nc2ccccc2)CC3)c1 | 5%
COc1ccc(-c2nccn3cc(C(=O)NCCc4ccncc4)nc23)cc1 | -1%
CCOC(=O)N1CCc2c(nc(-c3ccc(C)cc3)n(CC(=O)Nc3ccc(C(C)C)cc3)c2=O)C1 | -16%

Structure (SMILES) | % Inhibition
CN(C(=O)NC1CCCC1)c1nc2c(s1)CN(Cc1ccccc1)C2=O | -12%
COc1ccccc1N1CCN(C(=O)c2nnn(-c3ccccc3Cl)c2-c2cccnc2)CC1 | -2%
Cc1cc([C@H](Nc2ccccn2)c2cccnc2)c(NC(=O)c2ccccc2)s1 | 2%
CC(C)(NCCc1c[nH]c2ccccc12)c1nnnn1Cc1cccnc1 | 3%
C=CCNC(=S)NS(=O)(=O)c1ccc(Cl)cc1 | 3%
Cc1cccc(CN(C(=O)C2CCCC2)c2ccc(CC(=O)NCCN3CCOCC3)cc2)c1 | 9%
Cc1ccc(-c2n[nH]c(NC(=O)Nc3ccc(F)c(S(=O)(=O)NC4CC4)c3)c2C)o1 | -9%
Cc1nc2c(-c3ccco3)nc(=O)n(CC(=O)Nc3cccc4ccccc34)c2s1 | -8%
COc1ccc([C@H]2[C@H](C(=O)NC3CCCCCC3)CCC(=O)N2C)cc1 | -8%
O=c1cc2c(nn1Cc1cccc(Cl)c1)-c1ccccc1CC2 | -6%
Cn1c(-c2ccc(Cl)c(Cl)c2)c[n+](CC(=O)c2ccc(-c3ccccc3)cc2)c1N | 6%
COc1ccc(OCC(=O)Nc2ccc(N3CCn4c(nc5ccccc54)C3)cc2Cl)cc1 | -8%
COc1ccc(-n2c(C)nn(Cc3ccccc3)c2=O)cc1 | -11%
Cc1ccc(Cn2ccnc2C(=O)Nc2ccccc2)cc1 | -15%
Cc1nn(-c2ccccn2)c(O)c1C(c1ccccc1)c1c(C)nn(-c2ccccn2)c1O | 90%
O=C(NOCc1ccc(F)cc1)NC1CCCCC1 | -5%
CCOc1c(CNC(C)(C)C)cccc1OC | -9%
CCn1cc(NC(=O)CCn2ncc3c(Cl)cccc32)cn1 | -6%
CC1CCC(C)(NC(=O)Nc2ccn(C(C)C)n2)CC1 (stereo not given) | -11%
CCN(CCC1CCN(C(=O)Nc2ccc(OC3CCOCC3)c(C)c2)CC1)CC(C)C | -3%
Cc1nsc(N2CCN(CC(C)O)C(C)C2)n1 (stereo not given) | -4%
CC[C@H](C)[C@H](NC(=O)c1ccc(Br)c(F)c1)C(=O)O | -8%
Cc1nn(Cc2ccccc2)c2nc(C3CC3)cc(C(=O)N3CCOCC3)c12 | 3%
O=C1CCN(C(=O)C2(c3cccc(Cl)c3)CCCC2)CCN1 | 2%
